# According to the supplement of paper PMC10338343:
# ± gives the standard deviation.
# Key:
# [1] = tested on: MILI (PIWIL2) piRISC loaded with L1MC piRNA (26 nt); assay: pre-steady-state target cleavage rate (min^-1); guide: L1MC piRNA 5'p-UAACUAAAUACUAUGCAAGCUGUAGG; higher = faster piRNA-guided slicing of the target;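 note: 1 nM active piRISC with 0.1 nM target library at 33 °C single turnover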
# How it was run: (§1)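 Cleave-'n-Seq measured uncleaved targets by sequencing after a transcribed, DNA-blocked target RNA library […] was mixed with 1 nM active affinity-purified piRISC holding one synthetic guide, with or without 500 nM GTSF1 partner protein, at 33 °C in HEPES–potassium acetate buffer for 0–8 or 0–960 min. Counts were normalised to depth and to weakly complementary targets, three trials were pooled, and k3 was capped at 0.0001 min^-1. A burst-and-steady-state fit gave the pre-steady-state cleavage rate.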
# [2] = tested on: EfPiwi piRISC loaded with L1MC piRNA (26 nt); assay: pre-steady-state target cleavage rate (min^-1); auxiliary factor: 500 nM Ephydatia muelleri Gtsf1; guide: L1MC piRNA 5'p-UAACUAAAUACUAUGCAAGCUGUAGG; MIWI and MILI are mouse PIWI proteins and EfPiwi is from a freshwater sponge; tags in brackets are library labels; higher = faster piRNA-guided slicing of the target
# How it was run: as §1
# [3] = auxiliary factor: 500 nM mouse GTSF1
# [4] = auxiliary factor: none (no GTSF1)
Sequence,"pre-steady-state target cleavage rate [1, 3]","pre-steady-state target cleavage rate [1, 4]",pre-steady-state target cleavage rate [2]
UCCUGCUACAGCUUGCAUAGUAUUUACGUUA,0.21 ± 0.023,0.00615 ± 0.0025,0.00429 ± 0.002
UCCUGCUACAGCUUGCAUAGUUAUUAGUUA,0.0372 ± 0.013,0.00337 ± 0.002,0.00354 ± 0.0022
UCCUGGAUGAGCUAGCAUAGUAAUUAGUUA,0.131 ± 0.018,0.00472 ± 0.0025,0.00293 ± 0.0021
UCCUGCUAGAGCUUGCAUAGUAUUAAGUUA,0.256 ± 0.033,0.00303 ± 0.0024,0.00624 ± 0.0022
UCCUGGAUCUCCUUGCAUAGUAUUUAGUAA,0.203 ± 0.024,0.00367 ± 0.0019,0.00383 ± 0.0026
UCCUGGAUGUGCUUGCAUGGUAUUUAGUUA,0.086 ± 0.014,0.0124 ± 0.0032,0.0043 ± 0.0042
UCCUGGAACAGCUUGUCAUAGUAUUUAGUUA,0.2 ± 0.014,0.00365 ± 0.0033,0.0277 ± 0.0088
UCCUCCUACAGCUUGCAUAGUAUUUAGUUG [g2:g26:cont:t1G],0.158 ± 0.016,0.0087 ± 0.0025,0.00723 ± 0.0029
UCCUCCUACAGCUUCAUAGUAUUUAGUUA,0.238 ± 0.013,0.0049 ± 0.002,0.0399 ± 0.015
UCCUCCUAGAGCUUGCUUAGUAUUUAGUUA,0.261 ± 0.014,0.00563 ± 0.0022,0.0217 ± 0.0064
UCCUGGAACAGGUUGCUUAGUAUUUAGUUA,0.253 ± 0.015,0.0109 ± 0.0031,0.00924 ± 0.0022
UCCUGCUACAGCUUGCAUAGUAGUUUAGUUA,0.239 ± 0.032,0.0034 ± 0.0024,0.00695 ± 0.0028
UCCUCCUACACGCUUGCAUAGUAUUUAGUUA,0.207 ± 0.013,0.00734 ± 0.0025,0.00856 ± 0.003
UCCUGGAUCAGCUUGUCAUAGUAUUUAGUUA,0.21 ± 0.019,0.00334 ± 0.0027,0.0196 ± 0.0046
UCCUGGUACAGCAUGCAUAGUAAUUAGUUA,0.193 ± 0.025,0.013 ± 0.0032,0.00882 ± 0.0034
UCCUGCUACACCUUGCAUUGUAUUUAGUUA,0.151 ± 0.014,0.0123 ± 0.004,0.00323 ± 0.0025
UCCUGCUACAGCAUGCAAAGUAUUUAGUUA,0.163 ± 0.015,0.00807 ± 0.0029,0.00845 ± 0.0025
UCCUGGUACUGCUUGCAAAGUAUUUAGUUA,0.0806 ± 0.01,0.00779 ± 0.0021,0.0752 ± 0.027
UCCUGGAUCUGCUUGCAUAGUAUUUUGUUA,0.092 ± 0.015,0.00429 ± 0.0026,0.0153 ± 0.0053
UCCUGGAUGUCCUUGCAUAGUAUUUGGUUA,0.0891 ± 0.016,0.00707 ± 0.0022,0.00366 ± 0.0027
UCCUGGAUGUCGUUAGCAUAGUAUUUAGUUA,0.0539 ± 0.012,0.00456 ± 0.0029,0.00456 ± 0.0035
UCCUGCUACAGCUCUGCAUAGUAUUUAGUUA,0.25 ± 0.016,0.00983 ± 0.0027,0.0151 ± 0.0038
UCCUGGUACAGCUAGCUUAGUAUUUAGUUA,0.248 ± 0.023,0.00768 ± 0.0025,0.00544 ± 0.0027
UCCUGGAACAGCUUGCAUUGUAUUUAGUAA,0.17 ± 0.02,0.00563 ± 0.0025,0.00646 ± 0.0024
UCCUGGAACAGGUUGCAUAGUAUUUAGUUA,0.308 ± 0.018,0.0111 ± 0.0022,0.0388 ± 0.0088

Sequence,"pre-steady-state target cleavage rate [1, 3]","pre-steady-state target cleavage rate [1, 4]",pre-steady-state target cleavage rate [2]
UCCUCCUAGAGCUUGCAUAGUAUUUAGUUA,0.232 ± 0.019,0.00656 ± 0.0021,0.0186 ± 0.0054
UCCUCCUACAGGAAGCAUAGUAUUUAGUAA,0.247 ± 0.018,0.00328 ± 0.0023,0.00397 ± 0.0031
UCCUGGAUCAGGCUUGCAUAGUAUUUAGUUA,0.213 ± 0.017,0.0107 ± 0.0028,0.0132 ± 0.0034
UCCUGGUACACGCUUGCAUAGUAUUUAGUUA,0.167 ± 0.046,0.0158 ± 0.0071,0.00613 ± 0.0031
UCCUGCUACAGCUUGCAUGUAUUUAGUUA,0.104 ± 0.02,0.00362 ± 0.0023,0.00438 ± 0.0028
UCCUCCUACAGCUUGCUAAGUAUUUAGUUA,0.17 ± 0.012,0.00586 ± 0.0019,0.00593 ± 0.0039
UCCUGGAACGGCUUGCAUAGUAUUUAGUUA,0.259 ± 0.017,0.0129 ± 0.0024,0.0243 ± 0.0075
UCCUGGAACAGCUUGCAUAGUAUUAUGUUA,0.105 ± 0.026,0.00259 ± 0.0025,0.00324 ± 0.0021
UCCUGGAUGUCCUUCGCAUAGUAUUUAGUUA,0.0676 ± 0.015,0.00538 ± 0.0022,0.01 ± 0.0052
UCCUCCUACAGCUUGCAUAGUAAUUUAGUUA,0.199 ± 0.019,0.00674 ± 0.0025,0.00821 ± 0.0033
UCCUGGAUGUGCUUGCAUAGUAUUUUGUUA,0.0696 ± 0.019,0.00381 ± 0.0032,0.00341 ± 0.0026
UCCUCCUACAGCUUGCAUAGUAUUUAAGUUA,0.214 ± 0.022,0.00686 ± 0.0024,0.00943 ± 0.0038
UCCUGGAUCGAGCUUGCAUAGUAUUUAGUUA,0.201 ± 0.016,0.0122 ± 0.0026,0.0315 ± 0.0069
UCCUGGAUCUCCUUGCAUAGUAUUUAGUUA,0.226 ± 0.014,0.00588 ± 0.0018,0.0227 ± 0.0066
UCCUGGUACAGCUUGCAAAGUAUUUAGUUA,0.11 ± 0.013,0.00987 ± 0.0024,0.0101 ± 0.0035
UCCUGCUACAGGUUGCAUUGUAUUUAGUUA,0.141 ± 0.019,0.0103 ± 0.0026,0.00597 ± 0.0023
UCCUGCCUACAGCUUGCAUAGUAUUUAGUUA,0.342 ± 0.022,0.0113 ± 0.0037,0.0909 ± 0.021
UCCUGGUACAGCUUGCUUAGUUUUUAGUUA,0.0347 ± 0.011,0.00709 ± 0.0023,0.00346 ± 0.003
UCCUGCUGACAGCUUGCAUAGUAUUUAGUUA,0.327 ± 0.025,0.00993 ± 0.0029,0.0486 ± 0.013
UCCUGGUAGACCUUGCAUAGUAUUUAGUUA,0.221 ± 0.022,0.00488 ± 0.0036,0.0182 ± 0.0065
UCCUCCUUCAGCUUGGAUAGUAUUUAGUUA,0.242 ± 0.015,0.0086 ± 0.0023,0.0562 ± 0.013
UCCUGCUACACCUUGGAUAGUAUUUAGUUA,0.122 ± 0.021,0.00552 ± 0.0022,0.00538 ± 0.0021
UCCUCCUUCAGCAUGCAUAGUAUUUAGUUA,0.265 ± 0.017,0.00701 ± 0.0018,0.0621 ± 0.018
UCCUGGAUCAGCUGCAUAGUAUUUAGUUA,0.25 ± 0.015,0.00821 ± 0.0027,0.0152 ± 0.0053
UCCUGGAUGUGCUUGCAUAGUAUUUAGUUUA,0.141 ± 0.015,0.00735 ± 0.0032,0.00801 ± 0.0032
